# DRD3 agonist – activates the human D3 dopamine receptor. P35462. D3R DiscoveRx beta-arrestin cells, luminescence, 90 min. max activation, %. 410,000 tested, 0.58% active; in the data active = max activation above about 30%; note: 0% is about no effect
# Target sequence (P35462 whole entry, looked up): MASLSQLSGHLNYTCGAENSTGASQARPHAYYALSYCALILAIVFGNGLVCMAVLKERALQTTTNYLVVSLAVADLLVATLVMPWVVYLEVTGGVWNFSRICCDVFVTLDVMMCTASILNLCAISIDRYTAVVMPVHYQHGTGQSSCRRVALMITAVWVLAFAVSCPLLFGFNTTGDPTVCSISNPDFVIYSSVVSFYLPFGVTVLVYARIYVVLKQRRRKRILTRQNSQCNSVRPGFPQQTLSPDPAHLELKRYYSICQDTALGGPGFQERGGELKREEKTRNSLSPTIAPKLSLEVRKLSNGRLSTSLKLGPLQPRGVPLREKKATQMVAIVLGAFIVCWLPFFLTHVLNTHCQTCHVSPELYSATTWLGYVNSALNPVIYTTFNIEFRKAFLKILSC
#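 Cells at 1500/well, incubated overnight, then treated with pinned compounds (dopamine as control) for 90 min at 37 degrees C. DiscoveRx reagent added for 30 - 60 minutes at room temperature; luminescence read.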
# GRP78 ERSR act – induces the endoplasmic reticulum stress response in human glioma cells; AID 602332; U87-MG GRP78 promoter luciferase reporter, 16 h; 420,000 tested, 0.02% active; Potency, µM, for inactives: top-dose activation, actives largely listed as activators; note: potency is the fitted concentration of half-maximal effect; series mostly up to about 76 µM; % of control where 0% means no effect; nearly all actives have a fitted effect of over 35% in size
#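 Stably transfected U87-MG glioma cells carrying a GRP78-based luciferase sensor; 16 h compound incubation. Luminescence end-point read 10 min after Bright-Glo addition at room temperature.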
# D3 antag – D3 dopamine receptor (human) antagonism. P35462. D3R cells, DiscoveRx beta-arrestin luminescence, antagonist mode; hits give low values. max response, negative = inhibition, %. 360,000 tested, 2.5% active. AID 652054; in the data active = max response below about -50%; inconclusive = no clear call, values can overlap the other calls; note: % is set by controls: 0 for no effect and ±100 for the full control effect
#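 Cells plated overnight at 1500 cells/well, then exposed to library compounds with dopamine controls for 90 minutes at 37 degrees C. DiscoveRx reagent added for 30–60 minutes at room temperature; luminescence read, quantitative HTS format.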
# Nrf2 activator – activators of Nrf2 (ARE) signaling; AREc32 ARE-luciferase reporter (MCF7-derived line), luminescence, 24 h; Potency, µM (doses to about 46.1 µM), inactives show at the highest dose activation, most hits filed as activators; 410,000 tested, 0.31% active; note: potency is the fitted concentration of half-maximal effect; % of control where 0% means no effect; nearly all actives have a fitted effect of over 65% in size
#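 AREc32_Fluc, 1000 cells/well, OPTI-MEM + 5% FBS, o/n 37 deg C 5% CO2; 23 nL cpd by pin tool, 24 hr; Steady-Glo 30 min RT, luminescence.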
# * marks the source's active call; other numbers are inactive results; ? = inconclusive; · = no result given. Most compounds without a hit are left out; they make up all but 3% or so of the library. Unless noted, calls come from the whole dose curve; as a rule, active = well fitted curve in the direction sought with a large enough effect; inconclusive = small, poorly fitted or top-dose-only effect, or another doubt; inactive = no such curve, though single readings can be large; an effect the other way counts as inactive or inconclusive.
SMILES,DRD3 agonist,GRP78 ERSR act,D3 antag,Nrf2 activator
O=C(c1cc2ccccc2o1)N1CCN(C/C=C/c2ccccc2)CC1,-19,-2%,-78*,0%
COC(=O)c1ccccc1NC(=O)Cc1nc(-c2ccc(OC)cc2)no1,-3,-2%,·,4%
Cc1cccc(NC2=C(NCCO)C(=O)c3ccccc3C2=O)c1,-9,-1%,-27,1%
CC(=O)Nc1ccc(NC(=O)C2Cc3c(-c4ccc(Cl)cc4)ccnc3O2)cc1 (configuration not stated),5,-4%,11,4%
CCOC(=O)c1sc(NC(=O)/C=C/c2ccc(OCC)cc2)c(C(=O)OCC)c1C,1,-2%,·,0%
CC/C(=C(\c1ccc(O)cc1)c1ccc(OCCN(C)C)cc1)c1ccccc1,-50,-1%,-7,8%
Cc1c(C(=O)N(C)C)sc2nc(-c3ccccn3)[nH]c(=O)c12,1,-2%,-57*,0%
CCn1c(SCC(=O)NCC2CCCO2)nc2c(c1=O)SC(C)C2 (configuration not stated),0,-2%,3,0%
O=[N+]([O-])c1ccc(/C=N/Nc2nc(NCc3ccccc3)nc(N3CCOCC3)n2)cc1,0,-1%,9,0%
CC(=O)NC(c1ccccc1)c1cc(Cl)c2cccnc2c1O (configuration not stated),-11,-5%,?,3%
COc1cc2c(c(OC)c1OC)C(=O)C(=Cc1ccccc1)O2,4,4%,4,16µM*
CCCSS/C(CCO)=C(\C)N(C=O)Cc1cnc(C)nc1N,0,·,·,·
O=C1c2cc([N+](=O)[O-])cc3cc([N+](=O)[O-])cc(c23)C(=O)N1c1ccccn1,-40,-6%,-76*,?
COC(=O)c1c(SC)nc2ccccc2c1OCc1ccc(Br)cc1,11,-3%,·,0%
Cc1c(CCO)sc[n+]1CCc1ccccc1,·,-4%,·,·
CN(CC(=O)NCCN1CCN(c2ccccc2)CC1)S(=O)(=O)c1ccc2c(c1)CCC(=O)N2,21,0%,-64*,4%
Cc1nc2ccccc2nc1CN1CCOc2ccc(C(C)(O)COc3ccccc3)cc2C1 (configuration not stated),·,1%,·,·
CCN(CC)c1ccc2cc(C=O)c(=O)oc2c1,-5,-4%,-55*,4%
Cc1ccc(C(=O)N2CCOCC2)cc1S(=O)(=O)N1CCOCC1,0,-5%,-2,0%
CC(CNCCCn1ccc(NC(=O)OCc2ccccc2)nc1=O)c1ccccc1 (configuration not stated),-69,-2%,-51*,7%
Cc1cccc(C(C)(C)C)c1OCCOCCN1CCCC1,-17,0%,?,0%
CCN1/C(=C\C=C2\C(=O)N(C)C(=S)N2C)Sc2ccccc21,-6,3%,-2,3%
CN(C)C(CNc1ccc(C(F)(F)F)cn1)c1ccccc1 (configuration not stated),-15,0%,-59*,0%
CC(C)(C)c1ccccc1OCCN1CCCC1,-26,-4%,-79*,-1%
Cc1csc[n+]1CC(=O)c1ccccc1,·,2%,·,·
SMILES,DRD3 agonist,GRP78 ERSR act,D3 antag,Nrf2 activator
COc1cc2c(NC3CCN(C)CC3)nc(N3CCCN(C)CC3)nc2cc1OCCN(C)CCN(C)C,·,-4%,·,·
COc1ccc(NC(=S)Nc2ccc3nsnc3c2)cc1,-39,1%,-61*,3%
CCN(CC)CCN(C)c1ccc(/C=C/c2ccnc3ccccc23)cc1,·,1%,·,·
COc1ccccc1N1CCN(CCN(C(=O)C2CCCCC2)c2ccccn2)CC1,-90,1%,-85*,-1%
CCN(CC)C(=O)c1n[nH]c(=O)c2ccccc12,5,-2%,-96*,-1%
CCc1cccc(NC(=O)Cn2c3[n+](c4ccc(C(F)(F)F)cc42)CCCCC3)c1,-10,-1%,5,0%
CC(C)Oc1ccc(CNC(=O)c2ccc3c(c2)N(C)CCS3)cc1,-9,8%,-74*,5%
Cc1ccc(NC(=O)c2ccc3c(O)c(S(=O)(=O)c4ccc(Cl)cc4)c(=O)[nH]c3c2)cc1,-7,-4%,·,-1%
CC(C)C12CN3CC(C(C)C)(CN(C1)C3c1ccccc1)C2O (configuration not stated),-22,-1%,-84*,0%
Cc1nnc(SCC(=O)NCC2CCCO2)n1Cc1ccccc1 (configuration not stated),78*,-2%,-8,-1%
C[C@@]1(C(=O)O)NCCc2cc(O)c(O)cc21,·,-3%,·,·
CCOC(=O)C(=CNc1ccc(-c2ccco2)c(Cl)c1)C(=O)OCC,38*,-1%,110,15%
CCOc1ccc(C(=O)NC(=S)Nc2cccc(NC(=O)c3ccco3)c2)cc1[N+](=O)[O-],-8,-3%,-69*,0%
CCCCNc1ccc(C(=O)OCCN(CC)CC)cc1,-8,-3%,·,·
COc1ccc(Cl)cc1S(=O)(=O)N1CCN(Cc2cccc(F)c2)CC1,-4,-4%,·,4%
O=C(NCC1CCCO1)c1ccc(S(=O)(=O)N2CCC(c3nc4ccc(Cl)cc4[nH]3)CC2)cc1 (configuration not stated),-6,-2%,-62*,0%
COc1ccc(/C=C/c2ccc3c(Br)ccc(O)c3n2)cc1,-20,-2%,?,3%
COc1cccc(-c2cc(NC=O)c3ncc(-c4cccc(C(=O)N(C)C)c4)n3c2)c1,6,-3%,10,11%
COCCNC(=O)/C(C#N)=C/c1cc(C(C)C)c(OC)cc1C,-40,-1%,-77*,4%
COc1cc(/C=C2\SC(c3ccc(C)cc3)=NC2=O)cc(OC)c1O,5,-4%,-54*,7%
CN(CCC(=O)Nc1ccc2c(c1)OCO2)Cc1ccccc1,-31,-1%,-73*,0%
COc1ccc(C(=O)NNC(=O)c2cc3cc([N+](=O)[O-])ccc3oc2=O)cc1OC,-23,-4%,-53*,0%
CCOc1ccccc1-c1nc(CN2CCCN(C(=O)c3ccco3)CC2)c(C)o1,-40,-5%,-79*,1%
COc1cc(OC)cc(-c2ncc3ccccn23)c1,-9,-1%,-58*,0%
CS(=O)(=O)c1nc(S(=O)(=O)c2ccc(Cl)cc2)c(N2CCN(CCO)CC2)s1,-6,-8%,-13,?
SMILES,DRD3 agonist,GRP78 ERSR act,D3 antag,Nrf2 activator
COc1cccc(NC(=S)N(CCCN2CCC(C)CC2)Cc2cccs2)c1,-41,1%,-84*,3%
Cc1sc2ncn(CC(=O)NCCCN3CC(C)CC(C)C3)c(=O)c2c1S(=O)(=O)N1CC(C)CC(C)C1 (configuration not stated),-28,-1%,-90*,0%
Cc1csc(N/N=C/c2ccc(O)c([N+](=O)[O-])c2)n1,-10,1%,-54*,?
Cc1cc(C)c(C(=O)CN2C(=O)NC3(CCCCC3)C2=O)cc1C,35*,5%,-5,1%
CC1CCc2c(sc3ncnc(N4CCOCC4)c23)C1 (configuration not stated),20,1%,48,0%
CCOc1cnn(-c2cc(Oc3ccc(C)cc3)ncn2)c(=O)c1Cl,4,1%,-24,2%

# From PubChem
